Assay outcomes as filed in PubChem BioAssay.
Tcruzi prolif: T. cruzi intracellular proliferation inhibitors, primary screen, cell-based, beta-gal Tulahuen parasites, NIH3T3 host, luminescence | T. cruzi beta-gal in NIH3T3, GalScreen luminescence, 90 h | inhibition, % at 8.34 µM | 5.9% of 77,000 active | AID 624255, 2012;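 active means mean inhibition above about 93%, with at least 55% of replicates each passing it, limit read from the data, passing the limit was not always enough; inconclusive means only one of those two conditions holds; inactive means neither condition holds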
Pf Dd2 growth: P. falciparum Dd2 growth inhibitors, primary screen, SYBR Green fluorescence, single dose replicates. 72 h; active compounds read low. activity change, % at 10 µM. 2.3% of 94,000 active. AID 1159554, 2015; in the data active means activity change below about -80%; inconclusive means no clear call, values can overlap the other calls
C diff HTS: C. difficile growth inhibitors, primary screen, HTS; 0.25% of 86,000 active; growth activity, negative = inhibition, % at 16 µg/mL (by protocol); AID 1259249, 2017; Clostridium difficile clinical isolate growth, OD600, 24 h; active compounds read low;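 active means mean growth activity at or below -80% and every replicate also at or below -80%; inconclusive means mean at or below -80% but some replicate above -80%; inactive means mean growth activity above -80%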;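 further: 0% = DMSO wells and -100% = levofloxacin 16 µg/mL wells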
* = called active by the depositor; ? = inconclusive; / = not tested or not shown. In the library only some 6.7% were active in any assay of this set; here they are far more common.

SMILES | Tcruzi prolif | Pf Dd2 growth | C diff HTS
COc1ccc(CNC(=O)C[C@H]2C=C[C@H](NC(=O)c3ccc4c(c3)OCO4)[C@@H](CO)O2)cc1 | -27 | 11 | /
CN1C(=O)c2cc(NC(=O)c3ccc(F)c(F)c3)ccc2OC[C@@H]2O[C@H](CC(=O)O)CC[C@@H]21 | 16 | 15 | 5
CN1C(=O)c2cc(NC(=O)c3ccc(C(F)(F)F)cc3)ccc2OC[C@@H]2O[C@@H](CC(=O)NC3Cc4ccccc4C3)CC[C@@H]21 | 79 | -13 | /
CCCC#Cc1ccc2c(c1)O[C@@H](CN(C)C(=O)C1CCC1)[C@H](C)CN([C@H](C)CO)S2(=O)=O | 87 | -41 | -8
COc1ccc2c3c([nH]c2c1)[C@H](CO)N(C(=O)NC(C)C)CC31CCN(C(=O)c2cccnc2)CC1 | / | -4 | 3
COc1ccccc1-c1ccc([C@@H]2[C@@H]3CN(S(=O)(=O)c4ccc(-c5ccccc5)cc4)C[C@H]2N3)cc1 | / | -89* | 6
COc1ccc(CN(C)C[C@@H]2OCCCC[C@H](C)Oc3ccc(NS(=O)(=O)c4ccc(OC)cc4)cc3C(=O)N([C@@H](C)CO)C[C@@H]2C)cc1 | 30 | -53 | -4
C[C@H](CO)N1C[C@H](C)[C@H](CN(C)Cc2ccccn2)Oc2cc(C#CCN(C)C)ccc2S1(=O)=O | 89 | -29 | -3
C[C@@H]1CN([C@H](C)CO)C(=O)c2cc(NC(=O)Nc3ccc4c(c3)OCO4)ccc2O[C@@H](C)CCCCO[C@@H]1CN(C)Cc1ccc(C(F)(F)F)cc1 | 81 | -71 | /
C[C@H](CO)N1C[C@H](C)[C@@H](CN(C)Cc2ccncc2)Oc2c(NC(=O)Nc3ccc4c(c3)OCO4)cccc2C1=O | 54 | 0 | 3
COc1ccc(S(=O)(=O)Nc2ccc3c(c2)C(=O)N([C@@H](C)CO)C[C@H](C)[C@@H](CN(C)C(=O)Nc2ccc(C(F)(F)F)cc2)OCCCC[C@@H](C)O3)cc1 | 88 | -84* | -6
C[C@H](CO)N1C[C@H](C)[C@H](CN(C)Cc2ccccc2)Oc2cc(-c3ccncc3)ccc2S1(=O)=O | 85 | -49 | 1
COCC(=O)Nc1ccc2c(c1)[C@H]1C[C@@H](CC(=O)NCc3cccc(F)c3)O[C@H](CO)[C@H]1O2 | / | 2 | 2
C[C@H](CO)N1C[C@H](C)[C@@H](CN(C)Cc2ccccc2)Oc2cc(C#CCN(C)C)ccc2S1(=O)=O | 94 | -55 | -6
CN(C)CC(=O)N[C@@H]1CC[C@@H](CCNS(=O)(=O)c2ccccc2)O[C@H]1CO | / | 7 | -6
COc1ccc2c3c(n(C)c2c1)[C@@H](CO)NCC31CCN(Cc2ccccc2Cl)CC1 | / | -88* | 9
C[C@@H]1CN([C@@H](C)CO)C(=O)c2cc(NC(=O)Nc3cccc4ccccc34)ccc2O[C@@H]1CN(C)Cc1ccccc1 | 66 | 5 | 4
COc1ccc(NC(=O)Nc2ccc3c(c2)CC(=O)N([C@H](C)CO)C[C@H](C)[C@@H](CN(C)CC2CCCCC2)O3)cc1 | 79 | -86* | -1
C[C@H](CO)N1C[C@H](C)[C@@H](CN(C)C(=O)Nc2ccc3c(c2)OCO3)OCCCC[C@H](C)Oc2ccc(NC(=O)Nc3ccc(C(F)(F)F)cc3)cc2C1=O | 91 | -57 | 8
C[C@@H]1CN([C@@H](C)CO)C(=O)c2cc(NC(=O)c3ccncc3)ccc2O[C@@H](C)CCCCO[C@@H]1CN(C)Cc1ccc2c(c1)OCO2 | 29 | -48 | -5
Cc1nn(C)cc1NC(=O)C[C@@H]1CC[C@@H]2[C@@H](COc3ccc(NC(=O)Nc4cccc(Cl)c4)cc3C(=O)N2C)O1 | 51 | -8 | 9
COCC(=O)N(C)C[C@@H]1Oc2ncc(-c3ccc(C#N)cc3)cc2C(=O)N([C@H](C)CO)C[C@H]1C | / | 20 | -6
COc1ccc(S(=O)(=O)N[C@H]2CC[C@H](CCNC(=O)Cc3ccccn3)O[C@@H]2CO)cc1 | -25 | 7 | /
Cc1noc(C)c1S(=O)(=O)N(C)C[C@H]1OCCCC[C@@H](C)Oc2ccc(NC(=O)Nc3ccc(F)cc3)cc2C(=O)N([C@@H](C)CO)C[C@@H]1C | 94 | -83* | -10
CO[C@@H](CN(C)S(=O)(=O)c1cccc(Cl)c1)[C@@H](C)CN([C@H](C)CO)S(=O)(=O)c1ccc(Cl)cc1 | 76 | -21 | /
SMILES | Tcruzi prolif | Pf Dd2 growth | C diff HTS
C[C@@H]1CN([C@@H](C)CO)C(=O)c2c(c3ccccc3n2C)-c2ccccc2CO[C@H]1CN(C)C(=O)c1cc(Cl)cc(Cl)c1 | / | -83* | -3
CCCC#Cc1ccc([C@@H]2[C@@H](CO)N3CCCCN(S(=O)(=O)CC)C[C@H]23)cc1 | -5 | 7 | 12
CCCN1C[C@@H](C)[C@@H](OC)CN(C)C(=O)c2cc(NC(=O)Nc3ccccc3F)ccc2OC[C@H]1C | 33 | -60 | /
COc1cccc(C#Cc2cnc3c(c2)C(=O)N([C@H](C)CO)C[C@H](C)[C@H](CN(C)C(=O)C2CCCCC2)O3)c1 | / | -86* | 0
O=C1CN(Cc2ccc(F)cc2)C[C@@H]2[C@@H](c3ccc(Br)cc3)[C@H](CO)N12 | / | -87* | 4
COc1ccccc1S(=O)(=O)N(C)C[C@H]1OCc2ccccc2-c2c(n(C)c3ccccc23)C(=O)N([C@H](C)CO)C[C@@H]1C | 77 | -85* | 7
CN1c2ccc(-c3ccccc3F)cc2[C@H]2[C@H](CCN2S(=O)(=O)c2ccccc2F)[C@@H]1CO | 93 | -9 | -14
C[C@H]1CN([C@@H](C)CO)C(=O)c2cccc(NC(=O)CCCCCC(=O)Nc3ccccc3N)c2O[C@H]1CN(C)Cc1ccc(Oc2ccccc2)cc1 | / | -90* | 10
C[C@@H]1CN([C@H](C)CO)C(=O)c2cc(C#CCc3ccccc3)cnc2O[C@@H]1CN(C)CC1CCOCC1 | -130 | -57 | 1
O=C(C[C@H]1C[C@@H]2c3cc(NC(=O)Nc4ccc(C(F)(F)F)cc4)ccc3O[C@@H]2[C@@H](CO)O1)NCc1ccc(Cl)cc1 | -14 | -54 | /
Cc1ccc(S(=O)(=O)Nc2ccc3c(c2)C(=O)N([C@@H](C)CO)C[C@H](C)[C@@H](CN(C)Cc2ccc(C(=O)Nc4ccccc4N)cc2)OCCCC[C@@H](C)O3)cc1 | / | -92* | 29
COc1cccc(CNC(=O)[C@H]2[C@H](CO)[C@H]3Cn4c(cccc4=O)[C@@H]2N3C(=O)C2CCCC2)c1 | / | -81* | -1
C[C@@H]1CCCCO[C@@H](CN(C)C(=O)Nc2ccc(C(F)(F)F)cc2)[C@H](C)CN([C@@H](C)CO)C(=O)c2cc(NC(=O)Nc3ccc4c(c3)OCO4)ccc2O1 | 112* | 15 | -3
